The target in test [1] is human RAR-related Orphan Receptor gamma (RORg), RORC (gene 6097) (UniProt P51449). Description: ATG_RORg_TRANS: Attagene TRANS-FACTORIAL HepG2 Assay for human RAR-related Orphan Receptor gamma (RORg) (AID 2283011; active = hit-call score of the fitted dose curve at least 0.9, where 1 is the maximum). In outline: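 Readout: reporter transcript induction (RT-PCR, fluorescent primer extension, capillary electrophoresis) after 24 h compound exposure of transiently transfected HepG2 cells carrying a RORg-Gal4 chimera and GAL4-UAS reporters; DMSO served as baseline, with increasing signal fitted.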

Test [2] deals with human Retinoid X Receptor beta (RXRb), RXRB (gene 6257) (UniProt P28702). Description: ATG_RXRb_TRANS: Attagene TRANS-FACTORIAL HepG2 Assay for human Retinoid X Receptor beta (RXRb) (AID 2283013; active = hit-call score of the fitted dose curve at least 0.9, where 1 is the maximum). In short, it runs like this:
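Multiplexed TRANS reporter assay in HepG2; 24 h dosing; reporter mRNA by RT-PCR/CE fluorescence; gain-of-signal relative to DMSO.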

Read-out in test [3]: E-selectin (Homo sapiens) (UniProt P16581)
Description: BSK_3C_Eselectin: BioMAP Diversity Plus: 3C Assay for Eselectin Biomarker Activity (AID 2283015).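 Also: cell surface E-selectin protein quantified by ELISA 24 h after dosing.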 The settings on record: primary human endothelial cells (HUVEC); actives raise or lower the signal. In outline:
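Primary human umbilical vein endothelial cells (3C system) were dosed with chemical and cell-surface E-selectin measured by ELISA 24 h later. Bidirectional curve fitting used DMSO as negative control and baseline.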

Read-out in test [4]: Interleukin-1 alpha (IL1a), IL1A (gene 3552)
Description: BSK_BE3C_IL1a: BioMAP Diversity Plus: BE3C Assay for Interleukin-1 alpha (IL1a) Biomarker Activity (AID 2283016). The settings on record: primary human bronchial epithelial cells; actives raise or lower the signal. In outline: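 Cultures of primary human bronchial epithelial cells receive test chemical. After 24 h, IL-1a is quantified by ELISA, while parallel wells are fixed in TCA and SRB-stained for total protein. Changes in either direction are fitted relative to DMSO.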

Read-out in test [5]: Monocyte Chemoattractant Protein-1 (MCP1), CCL2 (gene 6347)
Description: BSK_3C_MCP1: BioMAP Diversity Plus: 3C Assay for Monocyte Chemoattractant Protein-1 (MCP1) Biomarker Activity (AID 2283017). The settings on record: primary human endothelial cells (HUVEC); actives raise or lower the signal. In short, it runs like this:
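Primary human umbilical vein endothelial cells (3C system) were exposed to test chemical for 24 h, after which MCP-1 was quantified by ELISA. Activity was fitted bidirectionally against DMSO as negative control and baseline.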

Read-out in test [6]: Monocyte Chemoattractant Protein-1 (MCP1), CCL2 (gene 6347)
Description: BSK_4H_MCP1: BioMAP Diversity Plus: 4H Assay for Monocyte Chemoattractant Protein-1 (MCP1) Biomarker Activity (AID 2283018). As to conditions: primary human endothelial cells (HUVEC); actives raise or lower the signal. In outline:
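Readout: MCP-1 ELISA on compound-treated HUVEC, sampled 24 h post-dosing. Baseline and negative control DMSO; bidirectional fit. Overt toxicity checked alongside by sulforhodamine B protein staining at time of biomarker measurement.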

Read-out in test [7]: Human Leukocyte Antigen - DR isotype (HLADR), HLA-DRA (gene 3122)
Description: BSK_3C_HLADR: BioMAP Diversity Plus: 3C Assay for Human Leukocyte Antigen - DR isotype (HLADR) Biomarker Activity (AID 2283019).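 Also: ELISA of cell-surface HLA-DR on HUVEC 24 h after dosing.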 The settings on record: primary human endothelial cells (HUVEC); actives raise or lower the signal. In outline:
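Primary human umbilical vein endothelial cells (3C system) were dosed with compound and cell-surface HLA-DR was quantified by ELISA at 24 h. Activity was fitted bidirectionally against DMSO as negative control and baseline.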

Read-out in test [8]: Interleukin-8 (IL8), CXCL8 (gene 3576)
Description: BSK_3C_IL8: BioMAP Diversity Plus: 3C Assay for Interleukin-8 (IL8) Biomarker Activity (AID 2283020). The settings on record: primary human endothelial cells (HUVEC); actives raise or lower the signal. In outline:
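Human vascular endothelial cells (umbilical vein) in the 3C system; IL-8 level detected by ELISA at 24 h post-dose, with DMSO as baseline.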

Test [9] in a line: BSK_3C_SRB: Viability Assessment in the BioMAP Diversity Plus: 3C Assay (AID 2283023).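 Also: fitted both ways against DMSO so a hit may be signal rise or drop.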 As to conditions: primary human endothelial cells (HUVEC). In short, it runs like this:
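Primary human umbilical vein endothelial cells in the 3C system were read 24 h after compound dosing. Total protein was stained with 0.1% sulforhodamine B after 10% TCA fixation and read at 560 nm, with bidirectional fitting against DMSO as baseline.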

Read-out in test [10]: Matrix Metallopeptidase 1 (MMP1), MMP1 (gene 4312)
Description: BSK_BE3C_MMP1: BioMAP Diversity Plus: BE3C Assay for Matrix Metallopeptidase 1 (MMP1) Biomarker Activity (AID 2283024). The settings on record: primary human bronchial epithelial cells; actives raise or lower the signal. In short, it runs like this:
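Dose cells, wait 24 h, run MMP1 ELISA; cells are human bronchial epithelial primaries. Both increases and decreases relative to DMSO counted.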

A short description of test [11]: BSK_3C_Vis: BioMAP Diversity Plus: 3C Assay for Morphology Visualization (AID 2283025).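 Also: fitted both ways so gain or loss versus DMSO counts.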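 As to AC50: light microscopy image of cell morphology used as background control.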 As to conditions: primary human endothelial cells (HUVEC). In outline:
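Endothelial cells from human umbilical vein were treated with test chemicals for 24 h and inspected by light microscopy for changes in cell conformation.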

Read-out in test [12]: Pselectin, SELP (gene 6403)
Description: BSK_4H_Pselectin: BioMAP Diversity Plus: 4H Assay for Pselectin Biomarker Activity (AID 2283026). As to conditions: primary human endothelial cells (HUVEC); actives raise or lower the signal. In outline: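 Human vascular endothelium from umbilical vein; P-selectin measured by ELISA at 24 h post-dose, with cytotoxicity checked by sulforhodamine B total-protein staining in parallel cultures (0.1% SRB after 10% TCA fixation, read at 560 nm).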

The nature of test [13]: BSK_4H_SRB: Viability Assessment in the BioMAP Diversity Plus: 4H Assay (AID 2283027).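 Also: cells exposed to compound for 24 h before staining.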 The settings on record: primary human endothelial cells (HUVEC). In outline:
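Human umbilical vein endothelial cells were dosed with chemical and, after 24 h, fixed with 10% TCA, stained with 0.1% sulforhodamine B, and read at 560 nm to give total protein as a cytotoxicity measure. Bidirectional fitting relative to DMSO control.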

Read-out in test [14]: Thrombomodulin, THBD (gene 7056)
Description: BSK_3C_Thrombomodulin: BioMAP Diversity Plus: 3C Assay for Thrombomodulin Biomarker Activity (AID 2283029). The settings on record: primary human endothelial cells (HUVEC); actives raise or lower the signal. In short, it runs like this:
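Thrombomodulin ELISA, human primary HUVEC, 24 h post-dose; data fitted in both directions relative to DMSO.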

Read-out in test [15]: Urokinase-type plasminogen activator receptor (uPAR), PLAUR (gene 5329)
Description: BSK_4H_uPAR: BioMAP Diversity Plus: 4H Assay for Urokinase-type plasminogen activator receptor (uPAR) Biomarker Activity (AID 2283030). The settings on record: primary human endothelial cells (HUVEC); actives raise or lower the signal. In short, it runs like this:
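Primary human umbilical vein endothelial cells were exposed to chemical for 24 h before cell-surface uPAR was quantified by ELISA. Activity was fitted bidirectionally against the DMSO negative control baseline.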

Read-out in test [16]: Monokine induced gamma interferon (MIG), CXCL9 (gene 4283)
Description: BSK_3C_MIG: BioMAP Diversity Plus: 3C Assay for Monokine induced gamma interferon (MIG) Biomarker Activity (AID 2283021). The settings on record: primary human endothelial cells (HUVEC); actives raise or lower the signal. In outline: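 After 24 h of treatment, human umbilical vein endothelial cultures (3C system) had their MIG biomarker level determined by ELISA, with DMSO serving as negative control.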

The target in test [17] is human Vitamin D Receptor (VDR), VDR (gene 7421) (UniProt P11473). Description: ATG_VDR_TRANS: Attagene TRANS-FACTORIAL HepG2 Assay for human Vitamin D Receptor (VDR) (AID 2283022; active = hit-call score of the fitted dose curve at least 0.9, where 1 is the maximum). In outline: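 HepG2 cells were transiently transfected with multiple GAL4-UAS reporter units, so signal reflects exogenous chimeric receptor-Gal4 activity. After 24 h compound exposure, reporter mRNA was measured by RT-PCR, fluorescent labelling and capillary electrophoresis, fitted for gain of signal versus DMSO.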

The nature of test [18]: BSK_BE3C_SRB: Viability Assessment in the BioMAP Diversity Plus: BE3C Assay (AID 2283028). As to conditions: primary human bronchial epithelial cells. In short, it runs like this: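 Human primary bronchial epithelial cells were exposed to test chemicals for 24 h. Total protein in parallel cultures was then measured by staining with 0.1% sulforhodamine B after 10% TCA fixation, with absorbance read at 560 nm. Activity was fitted bidirectionally against DMSO.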

Test [19] concerns the target Retinoic acid receptor RXR-alpha (Homo sapiens) (UniProt P19793). Description: ATG_RXRa_TRANS: Attagene TRANS-FACTORIAL HepG2 Assay for human Retinoid X Receptor alpha (RXRa) (AID 2283012; active = hit-call score of the fitted dose curve at least 0.9, where 1 is the maximum). In outline: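 Cells (HepG2) carried transiently transfected GAL4-responsive reporter units. Following a 24 h chemical incubation, reporter mRNA induction was read via RT-PCR fragment analysis; DMSO served as negative control and baseline.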

Test [20] addresses human Thyroid Receptor alpha (THRa1), THRA (gene 7067) (UniProt P10827). Description: ATG_THRa1_TRANS: Attagene TRANS-FACTORIAL HepG2 Assay for human Thyroid Receptor alpha (THRa1) (AID 2283014; active = hit-call score of the fitted dose curve at least 0.9, where 1 is the maximum). In outline: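 HepG2 cells transiently transfected with multiplexed GAL4-UAS reporter units for exogenous chimeric THRa1-Gal4; reporter mRNA measured 24 h after dosing by RT-PCR, 6-FAM labelling, HpaI digestion and capillary electrophoresis. Gain-of-signal fitted versus DMSO baseline.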

Structures are written as SMILES. Records with an inconclusive call do not appear. Calls of active or inactive are those of the source. The calls were made as follows, unless noted: active = hit-call score of the fitted dose curve at least 0.9, where 1 is the maximum; inactive = score below 0.9.

Chain of human Vitamin D Receptor (VDR), VDR (gene 7421) (P11473 whole entry, looked up, the tested form may be a part): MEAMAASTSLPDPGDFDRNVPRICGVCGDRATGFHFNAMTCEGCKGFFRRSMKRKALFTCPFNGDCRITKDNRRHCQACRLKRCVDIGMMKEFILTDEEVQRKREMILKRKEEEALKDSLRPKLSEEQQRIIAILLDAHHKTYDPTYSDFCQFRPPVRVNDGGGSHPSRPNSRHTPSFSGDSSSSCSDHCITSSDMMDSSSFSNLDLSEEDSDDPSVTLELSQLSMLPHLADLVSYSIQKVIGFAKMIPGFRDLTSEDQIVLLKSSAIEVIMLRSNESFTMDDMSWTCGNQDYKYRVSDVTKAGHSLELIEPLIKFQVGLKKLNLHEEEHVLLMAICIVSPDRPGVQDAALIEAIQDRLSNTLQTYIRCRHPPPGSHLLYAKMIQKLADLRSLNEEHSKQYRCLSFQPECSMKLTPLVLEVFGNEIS
Chain of E-selectin (Homo sapiens) (P16581 whole entry, looked up): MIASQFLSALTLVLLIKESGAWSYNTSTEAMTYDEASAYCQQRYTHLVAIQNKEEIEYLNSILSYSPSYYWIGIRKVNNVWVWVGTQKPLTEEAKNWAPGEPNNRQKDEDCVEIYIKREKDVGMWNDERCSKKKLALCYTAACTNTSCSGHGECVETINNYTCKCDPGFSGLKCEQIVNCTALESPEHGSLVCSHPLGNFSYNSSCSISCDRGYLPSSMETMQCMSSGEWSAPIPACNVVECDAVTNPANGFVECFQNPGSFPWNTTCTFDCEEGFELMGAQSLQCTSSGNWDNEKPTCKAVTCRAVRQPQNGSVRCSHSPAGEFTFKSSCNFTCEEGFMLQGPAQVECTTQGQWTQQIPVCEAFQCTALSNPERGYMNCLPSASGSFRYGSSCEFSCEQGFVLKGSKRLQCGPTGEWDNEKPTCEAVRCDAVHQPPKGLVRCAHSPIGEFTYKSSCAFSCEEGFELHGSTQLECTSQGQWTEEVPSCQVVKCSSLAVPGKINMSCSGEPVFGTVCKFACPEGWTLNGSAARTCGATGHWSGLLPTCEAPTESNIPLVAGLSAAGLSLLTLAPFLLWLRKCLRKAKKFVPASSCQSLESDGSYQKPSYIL
Chain of human RAR-related Orphan Receptor gamma (RORg), RORC (gene 6097) (P51449 whole entry, looked up, the tested form may be a part): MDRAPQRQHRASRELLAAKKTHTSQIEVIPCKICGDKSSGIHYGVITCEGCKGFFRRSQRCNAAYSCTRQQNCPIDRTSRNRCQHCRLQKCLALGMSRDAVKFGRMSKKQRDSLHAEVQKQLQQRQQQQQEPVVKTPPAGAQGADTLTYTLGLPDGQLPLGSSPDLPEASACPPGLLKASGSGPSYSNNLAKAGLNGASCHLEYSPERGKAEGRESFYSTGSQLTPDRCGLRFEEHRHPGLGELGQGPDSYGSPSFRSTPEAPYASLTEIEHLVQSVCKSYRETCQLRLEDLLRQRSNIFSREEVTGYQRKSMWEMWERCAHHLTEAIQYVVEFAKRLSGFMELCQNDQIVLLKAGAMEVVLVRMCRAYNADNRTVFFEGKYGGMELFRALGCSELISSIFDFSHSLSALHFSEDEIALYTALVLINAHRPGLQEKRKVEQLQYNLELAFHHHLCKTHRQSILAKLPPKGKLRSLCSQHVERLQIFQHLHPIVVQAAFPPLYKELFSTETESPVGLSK
Chain of human Retinoid X Receptor beta (RXRb), RXRB (gene 6257) (P28702 whole entry, looked up): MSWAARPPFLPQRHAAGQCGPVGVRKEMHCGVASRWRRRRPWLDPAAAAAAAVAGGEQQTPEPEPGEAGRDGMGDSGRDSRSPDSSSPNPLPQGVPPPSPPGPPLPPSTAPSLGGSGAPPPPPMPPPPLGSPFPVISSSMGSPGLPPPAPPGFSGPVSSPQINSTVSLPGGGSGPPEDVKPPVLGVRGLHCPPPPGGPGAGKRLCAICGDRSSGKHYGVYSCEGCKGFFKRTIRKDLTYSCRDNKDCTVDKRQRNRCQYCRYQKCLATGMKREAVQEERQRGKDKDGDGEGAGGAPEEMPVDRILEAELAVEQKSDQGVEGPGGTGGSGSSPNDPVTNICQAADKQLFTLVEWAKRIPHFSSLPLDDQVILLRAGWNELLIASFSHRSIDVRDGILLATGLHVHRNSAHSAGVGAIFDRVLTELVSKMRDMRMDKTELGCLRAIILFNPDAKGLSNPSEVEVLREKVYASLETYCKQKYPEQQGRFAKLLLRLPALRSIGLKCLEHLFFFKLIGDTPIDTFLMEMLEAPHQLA
Chain of human Thyroid Receptor alpha (THRa1), THRA (gene 7067) (P10827 whole entry, looked up, the tested form may be a part): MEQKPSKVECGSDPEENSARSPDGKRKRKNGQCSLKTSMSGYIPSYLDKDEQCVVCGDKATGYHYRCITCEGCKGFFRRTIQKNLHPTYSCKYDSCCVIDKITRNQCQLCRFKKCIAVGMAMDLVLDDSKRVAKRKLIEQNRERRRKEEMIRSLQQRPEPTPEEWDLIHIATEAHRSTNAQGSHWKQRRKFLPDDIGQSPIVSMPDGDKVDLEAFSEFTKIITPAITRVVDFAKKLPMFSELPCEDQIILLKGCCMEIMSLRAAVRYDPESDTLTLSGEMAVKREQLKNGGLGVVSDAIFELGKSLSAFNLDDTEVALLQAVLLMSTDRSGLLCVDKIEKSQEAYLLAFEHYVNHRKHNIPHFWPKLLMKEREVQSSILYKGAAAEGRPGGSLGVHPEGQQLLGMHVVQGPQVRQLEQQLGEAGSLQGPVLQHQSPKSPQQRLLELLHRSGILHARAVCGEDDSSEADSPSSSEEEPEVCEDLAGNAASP
Chain of Retinoic acid receptor RXR-alpha (Homo sapiens) (P19793 whole entry, looked up, the tested form may be a part): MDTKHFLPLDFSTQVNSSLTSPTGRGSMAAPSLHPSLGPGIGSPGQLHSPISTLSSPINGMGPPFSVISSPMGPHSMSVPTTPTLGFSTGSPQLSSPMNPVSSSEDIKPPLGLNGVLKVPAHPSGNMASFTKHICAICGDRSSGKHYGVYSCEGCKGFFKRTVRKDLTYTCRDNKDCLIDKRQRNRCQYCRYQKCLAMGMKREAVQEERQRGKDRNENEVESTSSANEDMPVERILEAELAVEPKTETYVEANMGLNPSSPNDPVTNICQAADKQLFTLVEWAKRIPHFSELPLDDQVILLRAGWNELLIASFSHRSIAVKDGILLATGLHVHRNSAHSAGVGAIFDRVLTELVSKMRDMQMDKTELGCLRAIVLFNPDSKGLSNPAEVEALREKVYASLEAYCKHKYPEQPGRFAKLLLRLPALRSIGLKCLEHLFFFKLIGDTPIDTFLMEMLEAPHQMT

Take `C[Si]1(C)O[Si](C)(C)O[Si](C)(C)O[Si](C)(C)O1`: the molecule was called inactive in test [1], in [3], in test [4], in [5], in test [6] and in test [7]. For the same molecule, the outcome in test [8], in test [9], in test [10], in test [11], in test [12] and in test [13] was inactive. Moreover, the result in test [14] and in test [15] was inactive. For the same molecule, the AC50 (commonly the concentration at which the activity in the assay is half-maximal) in test [2] is 46.9 µM (active).

Turning to `CCCCN(CCCC)CCCC`, the outcome in test [1], in [2], in test [3], in test [4], in test [5] and in [6] was inactive. For the same molecule, the outcome in test [7], in test [8], in [16], in test [17], in test [10] and in test [11] was inactive. Also, the result in test [12], in test [13], in test [18], in test [14] and in test [15] was inactive.

Turning to `CCCCCCCCCCCCCCCCCC(=O)O`, the call in test [1], in [3], in [4], in test [5], in test [6] and in test [7] was inactive. For the same molecule, the result in test [8], in test [16], in test [10], in test [12], in test [13] and in [14] was inactive. In addition, the AC50 is 20 µM (active) in test [9] and 39 µM (active) in test [11].

Consider `CC(=O)OC/C=C(\C)CCC=C(C)C`, for which the outcome in [1], in test [19], in [2], in test [3], in test [4] and in test [5] was inactive. The result in [6], in test [7], in [8], in test [10], in test [11] and in test [12] was inactive. Also, the result in test [13], in test [18], in [14] and in [15] was inactive.

As for `Cc1cccc(C)c1O`, the outcome in test [1], in test [2], in [20], in [3], in test [4] and in [5] was inactive. The result in test [6], in test [7], in [8], in test [16], in test [17] and in test [10] was inactive. The result in test [11], in test [12], in [13], in test [18], in test [14] and in test [15] was inactive.

On to `CCOc1ccc2c(c1)C(C)=CC(C)(C)N2`, for which the result in test [1], in test [3], in [4], in [5], in test [6] and in test [7] was inactive. For the same molecule, the outcome in [8], in [10], in test [11], in test [12], in test [13] and in [18] was inactive. Besides, the outcome in test [14] and in test [15] was inactive. For the same molecule, the AC50 in test [2] is 6.69 µM (active); in test [20], 100 µM (active); in test [17] it was 150 µM (active).

Consider `O=C(N[C@@H](Cc1ccccc1)[C@@H](O)C(=O)N1C[C@@H](O)[C@@H](O)C1)c1cc2cc(Cl)ccc2[nH]1`, for which the molecule was classed as inactive in test [1], in [3], in test [4], in [5], in test [6] and in test [7]. The outcome in [8], in [16], in test [17], in test [9], in test [10] and in test [11] was inactive. Also, the result in [12], in test [13], in [18], in test [14] and in [15] was inactive.

On to `Cc1ccc2ncccc2c1`, for which the call in [1], in test [2], in test [3], in test [4], in test [5] and in test [6] was inactive. Moreover, the outcome in test [7], in [8], in [9], in [10], in [11] and in [12] was inactive. Moreover, the result in test [13], in [14] and in [15] was inactive.
